From PubChem BioAssay AID652192 (Johns Hopkins Ion Channel Center, 2013)
Results with a measured potency or affinity are listed apart.

What follows are compounds tested against Potassium voltage-gated channel subfamily KQT member 2 (Rattus norvegicus) (UniProt O88943) (assay: block of rat KCNQ2 potassium channel – cell-based, FluxOR thallium flux, concentration-response, selectivity assay for TASK1 inhibitor project, SAR follow-up (AID 652192)). Details: KCNQ2 cell line, FluxOR thallium flux fluorescence; series mostly up to 30 µM; flux ratio, lower = inhibition: at the top concentration;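 active = peak inhibition of the KCNQ2 potassium channel over 30% at some tested dose, with a fitted dose response curve; inactive = no inhibition at any dose, or no curve fitted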.
Sequence of Potassium voltage-gated channel subfamily KQT member 2 (Rattus norvegicus) (O88943 whole entry, looked up): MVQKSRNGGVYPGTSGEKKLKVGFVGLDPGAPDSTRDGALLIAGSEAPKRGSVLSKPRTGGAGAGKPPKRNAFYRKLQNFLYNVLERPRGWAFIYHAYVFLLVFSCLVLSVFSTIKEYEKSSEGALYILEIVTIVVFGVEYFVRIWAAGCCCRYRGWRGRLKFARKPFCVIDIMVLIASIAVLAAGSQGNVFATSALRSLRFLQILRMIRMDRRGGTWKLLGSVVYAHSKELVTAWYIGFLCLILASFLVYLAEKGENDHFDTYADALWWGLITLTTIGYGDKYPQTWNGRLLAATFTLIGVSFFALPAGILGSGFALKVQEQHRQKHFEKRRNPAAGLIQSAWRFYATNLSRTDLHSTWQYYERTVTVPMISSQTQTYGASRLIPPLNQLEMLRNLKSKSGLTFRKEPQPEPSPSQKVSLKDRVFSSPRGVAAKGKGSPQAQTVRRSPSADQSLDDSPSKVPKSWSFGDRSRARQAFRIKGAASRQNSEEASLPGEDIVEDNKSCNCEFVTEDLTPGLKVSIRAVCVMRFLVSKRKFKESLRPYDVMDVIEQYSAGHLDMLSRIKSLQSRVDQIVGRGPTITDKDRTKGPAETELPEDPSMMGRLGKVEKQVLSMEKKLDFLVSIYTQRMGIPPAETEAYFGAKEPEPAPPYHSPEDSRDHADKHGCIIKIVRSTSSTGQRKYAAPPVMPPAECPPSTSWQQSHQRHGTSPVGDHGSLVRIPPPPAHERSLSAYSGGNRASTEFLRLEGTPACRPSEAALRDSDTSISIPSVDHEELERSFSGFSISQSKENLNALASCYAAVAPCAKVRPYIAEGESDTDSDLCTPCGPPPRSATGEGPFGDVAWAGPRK

Flux ratio, lower = inhibition, inactive:
CCOc1ccccc1NC(=O)c1cccc(NC(=O)c2ccc(Cl)cc2)c1 0.181, O=C(Nc1cccc(NC(=O)c2ccccn2)c1)c1ccccc1 0.202, Cc1ccc(C(=O)Nc2cccc(NC(=O)c3ccccc3)c2)cc1 0.143, CCOc1ccc(NC(=O)c2cccc(NC(=O)C3CCCC3)c2)cc1 0.18, CCOc1ccccc1NC(=O)c1cccc(NC(=O)c2cccc(C(F)(F)F)c2)c1 0.174, Cc1cccc(C(=O)Nc2cccc(NC(=O)c3ccc(Cl)cc3)c2)c1 0.192, Cc1cccc(C(=O)Nc2cccc(NC(=O)c3ccc(C(F)(F)F)cc3)c2)c1 0.16, CCOc1ccccc1NC(=O)c1cccc(NC(=O)C(C)(C)C)c1 0.181, CCOc1ccccc1NC(=O)c1cccc(NC(=O)C2CCCO2)c1 (stereo not drawn) 0.195, COc1ccccc1C(=O)Nc1cccc(NC(=O)c2ccccc2)c1 0.162, CCOc1ccccc1NC(=O)c1cccc(NC(=O)c2ccc(OC)cc2)c1 0.172, O=C(Nc1cccc(NC(=O)c2cccnc2)c1)c1ccccc1 0.219, Cc1ccccc1C(=O)Nc1cccc(NC(=O)c2ccccc2)c1 0.195, COc1ccccc1NC(=O)c1cccc(NC(=O)c2ccccc2OC)c1 0.172, COc1ccccc1C(=O)Nc1cccc(NC(=O)c2ccccc2OC)c1 0.346, Cc1cccc(C(=O)Nc2cccc(NC(=O)c3ccccc3Cl)c2)c1 0.173, CC(C)c1ccccc1C(=O)Nc1cccc(NC(=O)c2ccccc2OC(F)(F)F)c1 0.173, CCOc1cccc(NC(=O)c2cccc(NC(=O)C3CCCC3)c2)c1 0.125
